LNCaP diff act – activators of LNCaP prostate cell differentiation, primary screen, flow cytometry side scatter | 4 d | side scatter shift, % at 10 µM | actives 0.56% (n = 24,000) | AID 795, 2007;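 active means side scatter shift above 30%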;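 further: androgen-responsive LNCaP prostate cancer cells in charcoal-stripped serum medium; higher shift means more granular cells and more differentiation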
FPRL1 ligand – human FPRL1 ligands by binding competition, primary screen, cell-based, FPR counter-screen, flow cytometry; N-formyl peptide receptor 2 (Homo sapiens), P25090; FPRL1-expressing cells, fluorescent ligand binding inhibition; inhibition, % (no concentration beside the values); actives 0.3% (n = 24,000)
VLA-4 antagonist – inhibitors of LDV-FITC binding to Mn2+-activated VLA-4, primary screen, Jurkat cells | AID 529, 2006 | inhibition, % at 10 µM (by protocol) | actives 0.2% (n = 24,000) | Integrin alpha-4 (Homo sapiens), P13612 | LDV-FITC binding with Mn2+, flow cytometry; 100% = Mn2+-driven binding gain fully reversed;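 active means inhibition above 50%; inconclusive means compound itself fluorescent, judged against control cell fluorescence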
Target sequence (P13612 whole entry, looked up): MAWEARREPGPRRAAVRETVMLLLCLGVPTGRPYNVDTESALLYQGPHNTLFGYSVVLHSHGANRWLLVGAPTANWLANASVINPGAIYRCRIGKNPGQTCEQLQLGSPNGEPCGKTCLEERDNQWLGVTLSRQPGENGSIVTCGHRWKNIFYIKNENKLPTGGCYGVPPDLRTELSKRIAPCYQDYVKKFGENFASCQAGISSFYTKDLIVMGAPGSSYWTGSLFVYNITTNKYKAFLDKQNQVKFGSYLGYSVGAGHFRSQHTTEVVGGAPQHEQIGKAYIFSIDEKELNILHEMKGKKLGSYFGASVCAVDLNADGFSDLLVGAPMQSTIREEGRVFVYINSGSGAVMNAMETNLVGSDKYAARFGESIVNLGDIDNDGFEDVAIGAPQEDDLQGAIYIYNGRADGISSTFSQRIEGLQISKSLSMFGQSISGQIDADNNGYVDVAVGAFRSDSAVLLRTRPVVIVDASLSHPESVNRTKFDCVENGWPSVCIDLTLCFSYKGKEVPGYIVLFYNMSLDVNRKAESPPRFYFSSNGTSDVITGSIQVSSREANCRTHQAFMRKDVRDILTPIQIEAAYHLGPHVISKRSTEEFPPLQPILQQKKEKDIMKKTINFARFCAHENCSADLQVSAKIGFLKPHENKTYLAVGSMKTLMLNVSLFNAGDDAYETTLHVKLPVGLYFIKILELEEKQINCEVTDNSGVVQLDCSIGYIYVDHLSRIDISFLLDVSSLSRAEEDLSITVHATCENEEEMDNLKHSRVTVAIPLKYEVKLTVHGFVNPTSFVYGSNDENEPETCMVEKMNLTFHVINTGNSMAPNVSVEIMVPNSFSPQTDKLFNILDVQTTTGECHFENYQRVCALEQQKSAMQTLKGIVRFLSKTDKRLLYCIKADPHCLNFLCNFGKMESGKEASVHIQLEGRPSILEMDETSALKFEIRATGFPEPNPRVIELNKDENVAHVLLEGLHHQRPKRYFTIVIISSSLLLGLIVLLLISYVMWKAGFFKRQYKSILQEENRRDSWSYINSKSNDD
FPR ligand – human FPR ligands by binding competition, primary screen, cell-based, FPRL1 counter-screen, flow cytometry | fMet-Leu-Phe receptor (Homo sapiens), P21462 | FPR-expressing cells, fluorescent ligand binding | actives 0.74% (n = 24,000) | inhibition, % (test concentration not listed)
VLA-4 allo ag – enhancers of LDV-FITC binding to VLA-4 integrin, primary screen, Jurkat cells, flow cytometry. Integrin alpha-4 (Homo sapiens), P13612. activation, % at 10 µM (by protocol). 24,000 tested, under 10 active. AID 528, 2006;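 active means fluorescent ligand binding to cells raised by more than 40% of the manganese-induced maximum; inconclusive means compound's own fluorescence above 85% of the ligand control signal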
Autofluor Jurkat – compound autofluorescence on Jurkat cells, primary screen, artefact control for VLA-4 allosteric ligand project, cell-based, flow cytometry; fluorescence ratio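 (tested at 10 µM compound in the well)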; hits give high values; 1 = vehicle-only cell background; actives 0.61% (n = 24,000);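 active means fluorescence ratio above 2.44, which is 1 plus 3 SD of all ratios; inconclusive means signal too bright to measure linearly, ratio around 10 or more; inactive means fluorescence ratio below 2.44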;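 further: green fluorescence of cells measured with 488 nm excitation and 530 nm emission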
Of the large screens only hits and unclear results are named; the others gave an inactive call. Sampled rows, rich in hits. Any-hit rate of the full collection: about 1.9%. Unless noted, no stated cut-off is given here; in the data, active means inhibition above about 30%; inconclusive means no clear call, values can overlap the other calls; inactive means below that.

O=C(C1=C(O)C(=O)N(Cc2ccco2)C1c1cccnc1)c1cc2ccccc2o1 (centres undefined)	none (no result: LNCaP diff act, VLA-4 antagonist, VLA-4 allo ag, Autofluor Jurkat)
Cn1cccc1Cc1nnc(SCC(=O)Nc2nccs2)n1CCc1ccccc1	none
CN(C)c1ccc(/C=c2\sc3nc(-c4ccccc4)nn3c2=O)cc1	VLA-4 antagonist inconclusive, VLA-4 allo ag inconclusive, Autofluor Jurkat 8.23 (no result: FPRL1 ligand, FPR ligand)
COC(=O)C1=C(C)N=c2s/c(=C/c3cccs3)c(=O)n2C1c1cccs1 (centres undefined)	LNCaP diff act 31
C#CC(C)(CC)NC(=O)Cn1nnc(-c2ccc(S(C)(=O)=O)cc2)n1 (centres undefined)	none
CCOc1ccc(C2C(C(=O)c3ccco3)=C(O)C(=O)N2CCCn2ccnc2)cc1 (centres undefined)	FPR ligand 70.3 (no result: LNCaP diff act, VLA-4 antagonist, VLA-4 allo ag, Autofluor Jurkat)
COc1ccccc1-c1nnc(NC(=O)c2ccc(S(=O)(=O)N(C)C)cc2)o1	VLA-4 antagonist inconclusive, VLA-4 allo ag inconclusive, Autofluor Jurkat 5.14
COc1ccc(CCN2CCC(Nc3nc4ccccc4n3Cc3ccc(F)cc3)CC2)cc1	LNCaP diff act 66, VLA-4 antagonist inconclusive, VLA-4 allo ag inconclusive, Autofluor Jurkat 2.6
O=S(=O)(NCc1cn2ccsc2n1)c1ccc2c(c1)OCCO2	none
Cc1nc(NCc2ccccn2)c2ccccc2n1	VLA-4 antagonist inconclusive, VLA-4 allo ag inconclusive, Autofluor Jurkat 2.79
CC(C)N1CCC2(CC1)N=C(c1ccc3c(c1)OCO3)CC(c1cc(Cl)ccc1O)N2 (centres undefined)	LNCaP diff act 34
COC(=O)c1ccc(/C(O)=C(\C#N)c2nc3ccccc3s2)cc1	VLA-4 antagonist inconclusive, VLA-4 allo ag inconclusive, Autofluor Jurkat 2.68
CC(=O)c1sc(N2C(=O)c3oc4ccccc4c(=O)c3C2c2ccc(C)o2)nc1C (centres undefined)	none
COc1cccc(C2C3=C(CCCC3=O)Nc3nc4ccccc4n32)c1OC (centres undefined)	none
O=C(NC1CCCC1)c1sc(=S)n2c1[nH]c(=O)c1ccccc12	VLA-4 antagonist inconclusive, FPR ligand 95, VLA-4 allo ag inconclusive
O=C(Cn1nc(-c2ccc3c(c2)OCCO3)ccc1=O)Nc1ccc(N2CCOCC2)cc1	VLA-4 antagonist 96
Cc1ccc(C(=O)C2=C(O)C(=O)N(CCCn3ccnc3)C2c2ccc(OC(C)C)cc2)o1 (centres undefined)	FPR ligand 65.2 (no result: LNCaP diff act, VLA-4 antagonist, VLA-4 allo ag, Autofluor Jurkat)
Cc1[nH]n2c(=O)c3c(nc2c1-c1ccc(Cl)cc1)CCC3	FPR ligand 51 (no result: LNCaP diff act, VLA-4 antagonist, VLA-4 allo ag, Autofluor Jurkat)
Cc1c(CCC#N)c(N2CCN(C3CCCCC3)CC2)n2c(nc3ccccc32)c1C#N	VLA-4 antagonist inconclusive, VLA-4 allo ag inconclusive, Autofluor Jurkat 8.58
Cc1[nH]c(=O)[nH]c(=O)c1S(=O)(=O)N1c2ccc(F)cc2CCC1C (centres undefined)	none
Cc1cccn2c(=O)c3cc(C(=O)NCc4ccccc4)c(=N)n(CCCN4CCOCC4)c3nc12	LNCaP diff act 58.0, VLA-4 antagonist inconclusive, VLA-4 allo ag inconclusive
CCOC(=O)C1CCN(Cc2ccc(C(=O)OC)cc2)CC1	FPRL1 ligand 55.1, FPR ligand 47.8
CCn1c(SCC(=O)N2CCOCC2)nc(O)cc1=O	none
O=C(C1=C(O)C(=O)N(c2ncccn2)C1c1ccc(Cl)cc1)c1ccco1 (centres undefined)	none (no result: LNCaP diff act, VLA-4 antagonist, VLA-4 allo ag, Autofluor Jurkat)
Cc1cccn2c(=O)c3cc(C(=O)N4c5ccccc5CC4C)n(C)c3nc12 (centres undefined)	VLA-4 antagonist inconclusive, VLA-4 allo ag inconclusive, Autofluor Jurkat 2.7
COC(=O)c1ccccc1NC(=O)CN1CCC(n2nnc3cc(F)ccc32)CC1	LNCaP diff act 30.0
CCOC(=O)N1CCC(Nc2c(NCCCN(CC)c3cccc(C)c3)c(=O)c2=O)CC1	VLA-4 antagonist inconclusive, VLA-4 allo ag inconclusive
CCOCCCNC(=O)Cn1cc2c(n1)CCCCC2	none
O=C(Nc1cccnc1)C1CCCN(S(=O)(=O)c2cccc3nsnc23)C1 (centres undefined)	none
CCCOc1ccc(C2C(C(=O)c3ccc(C)o3)=C(O)C(=O)N2Cc2cccnc2)cc1 (centres undefined)	FPR ligand 52.2

Assay outcomes (PubChem BioAssay)
